Among the data in PubChem BioAssay (NCI) are growth values, retold here.

The structures appear in SMILES notation. This is part of a sample that, as a whole, favours compounds with a hit. Of some 83,000 tested, about 20% had one in any assay.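 Interpretation: 100, growth as untreated; towards 0, rising growth inhibition; 0, no net growth; 0 to -100, cell death. Compounds scoring below 10 were considered active.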 Unmarked numbers belong to inactive results. The source made the active and inactive calls.

Some test systems named below: NCI-H23 lung; NCI-H226 lung; NCI-H322M lung; HOP-62 NSCLC; NCI-H460 lung; HOP-92 NSCLC; NCI-H522 lung; A549/ATCC NSCLC; 786-0 renal; COLO 205 colon.
Holding throughout (assay): NCI-60 one-dose screen, 48 h (100 = growth as untreated, 0 = no growth, -100 = all killed)
Holding throughout (details): 10 µM unless noted

In the case of `CSc1nc2c(c(=O)[nH]1)C1(C(=O)Nc3ccccc31)c1c(nc(SC)[nH]c1=O)N2`, the growth in the test on NCI-H23 lung is 105%; in the test with NCI-H226 lung it was 94.9%; in the test on NCI-H322M lung, 92.5%; in the test with HOP-62 NSCLC, 113%; in the test with NCI-H460 lung, 103%; in the test with HOP-92 NSCLC, 98.8%. The growth was 123% in the test with NCI-H522 lung, 100% in the test with A549/ATCC NSCLC, 103% with 786-0 renal and 109% with COLO 205 colon.
Turning to `CC1=CC(C)(C)Nc2ccc(Cc3ccc4c(c3)C(C)=CC(C)(C)N4)cc21`, the growth in the test with NCI-H23 lung was 97.1%; in the test on NCI-H226 lung, 88.4%; in the test with NCI-H322M lung, 113%; in the test with HOP-62 NSCLC, 94.1%; in the test on NCI-H460 lung, 104%; with HOP-92 NSCLC it was 99.7%. Moreover, the growth in the test with NCI-H522 lung was 68%; in the test on A549/ATCC NSCLC, 78.5%; with 786-0 renal it was 97.1%; in the test on COLO 205 colon, 125%.
Take `O=C1/C(=C/c2cn(-c3ccccc3)nc2-c2ccccc2)SC(=S)N1CCc1ccccc1`: the growth in the test on NCI-H23 lung was 102%; with NCI-H226 lung, 99.4%; with NCI-H322M lung it was 113%; in the test with HOP-62 NSCLC it was 94%; in the test with NCI-H460 lung, 102%; in the test with HOP-92 NSCLC, 122%. The growth is 93.5% in the test on NCI-H522 lung, 111% in the test on A549/ATCC NSCLC, 106% in the test on 786-0 renal and 116% in the test with COLO 205 colon.
As for `Cc1cc(N2CCCCC2)nc(NC2CCCC(Nc3ccnc4cc(Cl)ccc34)C2)n1` (stereo not given), the growth with NCI-H23 lung was -15.5% (active); in the test with NCI-H226 lung, -50.8% (active); in the test on NCI-H322M lung, -48.7% (active); in the test with HOP-62 NSCLC, -86.5% (active); in the test on NCI-H460 lung, -64.9% (active); with HOP-92 NSCLC, -71.1% (active). Also, the growth in the test with NCI-H522 lung is -54.6% (active); with A549/ATCC NSCLC, -23.7% (active); in the test on 786-0 renal, -96% (active); in the test on COLO 205 colon it was -85.8% (active).
Regarding `COc1cccc2c1C(=O)c1c(O)c3c(c(O)c1C2=O)C[C@](O)(C(=O)CO)C[C@H]3O[C@@H]1C[C@@H](NC(=O)CCCN(C)C2(c3ccc(F)cc3)CC3CCC2C3)[C@H](O)[C@@H](C)O1` (stereo not given in full), the growth in the test with NCI-H23 lung was -59.7% (active); in the test on NCI-H226 lung, 65.2%; in the test on NCI-H322M lung it was 49.1%; in the test with HOP-62 NSCLC it was 58.5%; with NCI-H460 lung it was -86.8% (active); in the test with HOP-92 NSCLC, 48.7%. Further, the growth in the test on NCI-H522 lung is -82.7% (active); with A549/ATCC NSCLC, -80.1% (active); in the test on 786-0 renal, -94.2% (active); with COLO 205 colon, -76.2% (active).
As to `COc1cccc(-c2nc3sccn3c2-c2ccnc(NCCNS(=O)(=O)c3ccccc3)c2)c1`, the growth with NCI-H23 lung was 18.9%; in the test on NCI-H226 lung, 18.7%; with NCI-H322M lung it was 58.3%; in the test on HOP-62 NSCLC, 36.8%; in the test on NCI-H460 lung, 20%; in the test on HOP-92 NSCLC, 21.9%. Besides, the growth is 29.8% in the test on NCI-H522 lung, 10.3% in the test on A549/ATCC NSCLC, 38.9% with 786-0 renal and 21.6% in the test on COLO 205 colon.
Take `COc1cccc(-c2nc3sccn3c2-c2ccnc(NCCCNS(=O)(=O)c3cccc(Cl)c3)c2)c1`: the growth is 39% with NCI-H23 lung; 33.8% in the test with NCI-H226 lung; 77.4% with NCI-H322M lung; 65% in the test with HOP-62 NSCLC; 64.8% with NCI-H460 lung; 48.8% with HOP-92 NSCLC. The growth is 43.7% in the test with NCI-H522 lung, 35.8% in the test on A549/ATCC NSCLC, 63.9% in the test with 786-0 renal and 39.8% in the test with COLO 205 colon.
Regarding `CCCc1cc(=O)n2c(C(=O)Nc3ccc(F)cc3)c(C(=O)Nc3ccc(F)cc3)sc2n1`, the growth in the test with NCI-H23 lung is 81.9% [30 µM]; in the test with NCI-H226 lung, 69.5% [30 µM]; in the test on NCI-H322M lung it was 54.8% [30 µM]; in the test with HOP-62 NSCLC, 27.8% [30 µM]; in the test on NCI-H460 lung, 52% [30 µM]; in the test with HOP-92 NSCLC, -36.3% [30 µM] (active). The growth with NCI-H522 lung was 62.7% [30 µM]; in the test on A549/ATCC NSCLC, 34.1% [30 µM]; in the test with 786-0 renal, 17.6% [30 µM]; in the test with COLO 205 colon, 71.4% [30 µM].
Take `COc1ccc(C(=S)N2CCN(c3cccc(Cl)c3)CC2)cc1`: the growth in the test on NCI-H23 lung was 101%; in the test on NCI-H226 lung it was 113%; with NCI-H322M lung, 98.3%; in the test on HOP-62 NSCLC, 98.5%; in the test on NCI-H460 lung, 96.7%; in the test with HOP-92 NSCLC, 94.6%. In addition, the growth in the test on NCI-H522 lung is 108%; in the test on A549/ATCC NSCLC, 91.7%; in the test with 786-0 renal, 97.1%; in the test with COLO 205 colon, 141%.
As for `CSc1nc(Nc2cccc(NC(=O)/C(C#N)=C/c3c(Cl)cccc3Cl)c2)c(C#N)c(-c2cccc([N+](=O)[O-])c2)n1`, the growth in the test on NCI-H23 lung is 57.9%; in the test with NCI-H226 lung it was 64.9%; with NCI-H322M lung, 85.5%; with HOP-62 NSCLC, 89.7%; in the test with NCI-H460 lung, 71.7%; in the test on HOP-92 NSCLC, 59.8%. The growth is 38.8% with NCI-H522 lung, 92% in the test on A549/ATCC NSCLC, 54% in the test with 786-0 renal and 76% in the test on COLO 205 colon.
With `COc1cc(C(=O)/C=C/c2cccnc2Nc2ccc(Cl)cc2)cc(OC)c1OC`, the growth with NCI-H23 lung is -17.5% (active); with NCI-H226 lung, -82.7% (active); with NCI-H322M lung, 9.66% (active); in the test with HOP-62 NSCLC, -68.6% (active); in the test on NCI-H460 lung, 4.24% (active); in the test on HOP-92 NSCLC, -54.5% (active). Besides, the growth in the test with NCI-H522 lung is -58.4% (active); in the test on A549/ATCC NSCLC, -29.2% (active); in the test on 786-0 renal it was -83.4% (active); in the test on COLO 205 colon, -81.4% (active).
On to `O=C(N(c1ccccc1)c1ccccc1)n1ccc2nc(Cl)nc(Cl)c21`, for which the growth was 60.8% in the test on NCI-H23 lung; 53.9% with NCI-H226 lung; 67.9% in the test on NCI-H322M lung; 45.5% in the test with HOP-62 NSCLC; 36.1% in the test with NCI-H460 lung; 52.3% with HOP-92 NSCLC. The growth in the test with NCI-H522 lung was 24.9%; with A549/ATCC NSCLC it was 56.2%; in the test with 786-0 renal, 80.1%; with COLO 205 colon, 77.7%.
On to `OC(COc1cccc2ccccc12)CN1CCN(c2ccccc2Cl)CC1` (stereo not given), for which the growth in the test on NCI-H23 lung is 80.3%; with NCI-H226 lung, 106%; with NCI-H322M lung, 95.5%; in the test with HOP-62 NSCLC, 88%; with NCI-H460 lung it was 91.1%; in the test with HOP-92 NSCLC, 74.5%. The growth with NCI-H522 lung was 98.8%; in the test on A549/ATCC NSCLC it was 96.6%; with 786-0 renal it was 91.4%; with COLO 205 colon it was 104%.
